Test results taken from PubChem BioAssay (NCATS).
Where “and” joins values, the source holds several entries; their conditions need not be identical. Identical values can stand only once. Results filed as inconclusive are left out. Where a call stands in place of a potency, no number is given. Unmarked numbers belong to inactive results. Calls of active or inactive are those of the source. The call rests on the fitted dose curve; in most records, active means well fitted curve in the direction sought with a large enough effect; inconclusive means small, poorly fitted or top-dose-only effect, or another doubt; inactive means no such curve, though single readings can be large; an effect the other way counts as inactive or inconclusive.

What was measured:
[1] = Quantitative highthroughput screen to assess conditional lethalithy of NOMO1 cells grown in RPMI1640 with untreated serum (RPMI+s) (AID 1963876); conditions: NOMO1 AML cells in RPMI+serum, CellTiter-Glo viability, 48 h; series mostly up to 45.8 µM; further: nearly all actives have a fitted effect of over 35% in size; further: potency means the concentration at half of the fitted maximal effect
Procedure, shortened: (§1)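 Each medium arm—HPLM with 10% dialyzed FBS, or RPMI1640 with 5 mM glucose and 10% untreated or dialyzed FBS—was screened against an 11-point, 3-fold compound titration for 48 h at 37 °C, with CellTiter-Glo luminescence as endpoint.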

[2] = Quantitative highthroughput screen to assess conditional lethalithy of NOMO1 cells grown in RPMI1640 with dialyzed fetal bovine serum (RPMI+ds) (AID 1963877); conditions: NOMO1 in RPMI+dialyzed FBS viability, ATP luminescence, 48 h; series mostly up to 45.8 µM; further: nearly all actives have a fitted effect of over 30% in size; further: potency means the concentration at half of the fitted maximal effect
Procedure, shortened: as §1

[3] = Quantitative highthroughput screen to assess conditional lethalithy of P12 Ichikawa cells grown in Human Plasma-Like Medium with dialyzed fetal bovine serum (HPLM+ds) (AID 1963879); conditions: ATP luminescence, 48 h; Potency: viability; series mostly up to 45.8 µM; further: nearly all actives have a fitted effect of over 35% in size; further: potency means the concentration at half of the fitted maximal effect
Procedure, shortened: as §1

[4] = Quantitative highthroughput screen to assess conditional lethalithy of P12 Ichikawa cells grown in RPMI1640 with dialyzed fetal bovine serum (RPMI+ds) (AID 1963880); conditions: ATP luminescence, 48 h; Potency: P12-Ichikawa viability; series mostly up to 45.8 µM; further: nearly all actives have a fitted effect of over 35% in size; further: potency means the concentration at half of the fitted maximal effect
Procedure, shortened: as §1

[5] = Quantitative highthroughput screen to assess conditional lethalithy of SEM cells grown in Human Plasma-Like Medium with dialyzed fetal bovine serum (HPLM+ds) (AID 1963882); conditions: SEM B-ALL cells in HPLM+ds, CellTiter-Glo viability, 48 h; series mostly up to 45.8 µM; further: nearly all actives have a fitted effect of over 35% in size; further: potency means the concentration at half of the fitted maximal effect
Procedure, shortened: as §1

[6] = Quantitative highthroughput screen to assess conditional lethalithy of SEM cells grown in RPMI1640 with unreated serum (RPMI+s) (AID 1963883); conditions: SEM B-ALL cells, CellTiter-Glo viability, 48 h; series mostly up to 45.8 µM; further: nearly all actives have a fitted effect of over 35% in size; further: potency means the concentration at half of the fitted maximal effect
Procedure, shortened: as §1

[7] = Quantitative highthroughput screen to assess conditional lethalithy of SEM cells grown in RPMI1640 with dialyzed fetal bovine serum (RPMI+ds) (AID 1963884); conditions: SEM B-ALL cells, RPMI+dialyzed FBS, CellTiter-Glo viability, 48 h; series mostly up to 45.8 µM; further: nearly all actives have a fitted effect of over 35% in size; further: potency means the concentration at half of the fitted maximal effect
Procedure, shortened: as §1

[8] = Cellular viability qHTS for adrenocortical cancer (ACC) cell line SW-13 (AID 1963989); conditions: SW-13 ACC cells viability, CellTiter-Glo, 48 h; activity (max response): stronger effect = lower value;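 further: cells grown in serum-free medium with ITS supplement; nearly all actives have a fitted effect of over 65% in size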
Procedure, shortened: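 Viability was read as CellTiter-Glo luminescence after 48 h compound treatment (up to 46 uM final) of SW-13 cells grown serum-free; titration curves were fit with a four-parameter logistic model to give IC50 and efficacy.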

[9] = Cellular viability qHTS for adrenocortical cancer (ACC) cell line NCI-H295R (AID 1963990); conditions: CellTiter-Glo ATP luminescence, 48 h; series mostly up to 46.1 µM; further: nearly all actives have a fitted effect of over 60% in size
Procedure, shortened: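 CellTiter-Glo ATP luminescence, read 48 h after compound addition, measured viability of NCI-H295R adrenocortical cells grown serum-free with ITS. Final concentrations spanned up to 46 uM. Data normalized to DMSO and doxorubicin, fitted for IC50 and maximal response.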

[10] = Quantitative highthroughput screen to assess conditional lethalithy of P12 Ichikawa cells grown in RPMI1640 with untreated serum (RPMI+s) (AID 1963881); conditions: ATP luminescence, 48 h; Potency: viability; series mostly up to 45.8 µM; further: nearly all actives have a fitted effect of over 35% in size; further: potency means the concentration at half of the fitted maximal effect
Procedure, shortened: as §1

[11] = Quantitative highthroughput screen to assess conditional lethalithy of NOMO1 cells grown in Human Plasma-Like Medium with dialyzed fetal bovine serum (HPLM+ds) (AID 1963878); conditions: NOMO1 AML cells in HPLM+ds, CellTiter-Glo viability, 48 h; series mostly up to 45.8 µM; further: nearly all actives have a fitted effect of over 35% in size
Procedure, shortened: as §1

SMILES | Potency [1] | Potency [2] | Potency [3] | Potency [4] | Potency [5] | Potency [6] | Potency [7] | activity (max response) [8] | Potency [9] | Potency [10] | Potency [11]
CC1(C)[C@H](O[C@H]2O[C@H](C(=O)O)[C@@H](O)[C@H](O)[C@H]2O[C@@H]2O[C@H](C(=O)O)[C@@H](O)[C@H](O)[C@H]2O)CC[C@@]2(C)[C@H]1CC[C@]1(C)[C@H]2C(=O)C=C2[C@H]3C[C@@](C)(C(=O)O)CC[C@]3(C)CC[C@]21C | inactive | inactive | inactive | inactive | inactive | inactive | inactive |  |  |  | 
Cc1ccc(/C=N/NC(=O)c2ccccc2Oc2ccccc2)o1 | inactive | inactive | inactive | inactive | inactive | inactive |  | -16.3% | inactive |  | 
CC(C)(C)OC(=O)CN(Cc1ccc(Cl)cc1)Cc1ccc([N+](=O)[O-])s1 | inactive | inactive |  |  |  |  |  | -11.1% | inactive | inactive | 
CC(C)OC(=O)C(C(=O)OC(C)C)=C1SC=CS1 | inactive | inactive | inactive | inactive |  |  |  | -12.3% and 0.529% | inactive | inactive | 
COc1cc([C@@H](CC(=O)O)c2ccc(C)c(CN3C[C@@H](C)Oc4ccccc4S3(=O)=O)c2)cc2nnn(C)c12 | inactive | inactive |  | 18.6 µM (active) |  |  |  |  | inactive | 14.8 µM (active) | 
CC(=O)N[C@H]1[C@@H]([C@H](O)[C@H](O)CO)OC(C(=O)O)=C[C@@H]1N=C(N)N | inactive | inactive | inactive | inactive | inactive |  |  |  |  |  | 
CC=CCC=CCCC(=O)[C@H]1O[C@@H]1C(N)=O | inactive | inactive |  | inactive |  |  |  |  |  | inactive | 
C[C@@]12C[C@@]3(O)O[C@@H](O1)[C@]1(COC(=O)c4ccccc4)[C@@H]3C[C@@]12O[C@@H]1O[C@H](CO)[C@@H](O)[C@H](O)[C@@H]1O | inactive | inactive |  | inactive | inactive | inactive | inactive |  |  | inactive | 
NC(=O)N1c2ccccc2CC(=O)c2ccccc21 | inactive | inactive | inactive |  | inactive | inactive | inactive | 10.8% |  | inactive | 
COC1CCC(N(C(=O)C2CCC(C)CC2)c2cc(C3=CCCCC3)sc2C(=O)O)CC1 (centres undefined) | inactive | inactive | 18.7 µM (active) | 14.8 µM (active) |  |  |  | 0.0132% | inactive |  | 
CN[C@H]1[C@@H](O)[C@@H]2O[C@@H]3O[C@H](C)CC(=O)[C@]3(O)O[C@@H]2[C@@H](NC)[C@H]1O | inactive | inactive |  | inactive | inactive | inactive | inactive |  |  | inactive | 
O=C1C(CCC(O)c2ccc(F)cc2)C(c2ccc(O)cc2)N1c1ccc(F)cc1 (centres undefined) | inactive | inactive | inactive |  | inactive | inactive |  |  |  | inactive | 
COc1cc(Nc2ncc(F)c(Nc3ccc4c(n3)NC(=O)C(C)(C)O4)n2)cc(OC)c1OC | 5.9 µM (active) | 9.35 µM (active) | 4.18 µM (active) | 5.26 µM (active) | 1.66 µM (active) | 1.48 µM (active) | 1.66 µM (active) |  |  |  | 
CC(C)(N)C(=O)N[C@H](COCc1ccccc1)C(=O)N1CCC2(CC1)CN(S(C)(=O)=O)c1ccccc12 | inactive | 10.5 µM (active) |  | 23.5 µM (active) |  |  |  | -9.29% | inactive | 26.4 µM (active) | 
CNC(=O)[C@H](CC1=CN=C2C=CCC=C12)NC(=O)[C@@H](CC(=O)NO)CC(C)C | 8.33 µM (active) | 8.33 µM (active) |  |  | inactive | inactive |  |  |  |  | 
O=C(C=Cc1ccc(O)cc1)c1ccc(O)cc1O | inactive | inactive |  | 13.2 µM (active) |  | 18.7 µM (active) | 18.7 µM (active) |  |  | 16.6 µM (active) | 
CC(=O)O[C@@]12CO[C@H]1C[C@H](O)[C@@]1(C)C(=O)[C@H](O)C3=C(C)[C@@H](OC(=O)C(O)[C@@H](NC(=O)OC(C)(C)C)c4ccccc4)C[C@@](O)([C@@H](OC(=O)c4ccccc4)[C@@H]21)C3(C)C (some centres undefined) | inactive | inactive |  |  | inactive | inactive | inactive |  |  |  | 
Nc1cccc2c1C(=O)N(C1CCC(=O)NC1=O)C2=O (centres undefined) | inactive | inactive |  | 14.8 µM (active) |  |  |  | 11.8% | inactive | 16.6 µM (active) | 
CC(=O)OCC(=O)[C@@]1(O)CC[C@H]2[C@@H]3CCC4=CC(=O)CC[C@]4(C)[C@@H]3C(=O)C[C@@]21C | inactive |  | inactive | inactive | inactive |  |  |  |  | inactive | inactive
CNC(=O)c1ccc(N2C(=S)N(c3ccc(C#N)c(C(F)(F)F)c3)C(=O)C2(C)C)cc1F | inactive |  | inactive | inactive | inactive |  | inactive | -1.24% | inactive | inactive | inactive
